Nrf2 activator – activates Nrf2 signaling; AREc32 ARE-luciferase reporter (MCF7-derived line), luminescence, 24 h; actives 0.31% (n = 410,000); AID 624171; Potency, µM (series often up to 46.1 µM), for inactives: at the highest dose activation, actives largely listed as activators; also: potency is read from the fitted curve at half-maximal effect; % of control where 0% means no effect; nearly all actives have a fitted effect of over 65% in size
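Nrf2 activation is followed as ARE-luciferase induction in the AREc32 line after one day of compound treatment; luminescence is read with Steady-Glo.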
IL2 activator – activators of IL-2. IL-2 activation reporter assay, cell-based qHTS; stimulated with anti-CD3/CD4/CD28 beads; in transgenic mouse T cells. activation, % (series mostly up to about 46 µM). actives 0.065% (n = 360,000). AID 652025; in the data active = activation above about 50%; inconclusive = mostly about 30% to 49%; also: 0% is about no effect
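Unstimulated transgenic mouse T cells; 60-min compound exposure; bead-based TCR/CD4/CD28 stimulation; 18 h culture, 37 degrees C; dual fluorescence (EGFP, DsRed) plate cytometry.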
Nrf2 block – Nrf2 pathway inhibition | actives 2.1% (n = 360,000) | Potency, µM (doses to about 46 µM), for the others: top-dose activity change, negative = inhibition, most hits filed as inhibitors | A549 ARE-Fluc reporter, luciferase luminescence, 18-24 h; also: potency is read from the fitted curve at half-maximal effect; % is scaled to controls: 0 for no effect and ±100 for the full control effect; nearly all actives have a fitted effect of over 60% in size
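Reporter: ARE-Fluc in A549. Exposure: 18-24 h, 37 °C, 5% CO2, 5% FBS OPTI-MEM. Readouts: fluorescent cytotoxicity (CellTiter-Fluor), then luminescent Nrf2 signal after BugLite.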
BRCA1 expr up – increases BRCA1 expression | AID 624202 | Potency, µM (top dose mostly 46.1 µM), inactives show at the top dose activation, usual class: activators | actives 1.1% (n = 380,000) | MCF7-BRCA1-FFLuc reporter, luminescence, 48 h; response scale: scaled: vehicle 0%, 10 µM genistein 100%; also: potency is read from the fitted curve at half-maximal effect; nearly all actives have a fitted effect of over 80% in size
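Activators of BRCA1 expression were detected as increased firefly luciferase luminescence in engineered MCF7 cells after 48 h compound incubation. Signals were scaled to genistein 10 microM as full activation.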
A549 viability – counter-screen for Nrf2 inhibitors: cytotoxicity in A549 cells; actives 0.16% (n = 390,000); Potency, µM (highest dose often 46 µM), for the others: at the highest dose activity change, negative = cytotoxicity, usual class: inhibitors; A549 ARE-Fluc cells, CellTiter-Fluor viability, 18-24 h; also: potency is read from the fitted curve at half-maximal effect; % is scaled to controls: 0 for no effect and ±100 for the full control effect
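A549 ARE_Fluc cells in 5% FBS OPTI-MEM were exposed to compounds in concentration-response for 18-24 h at 37 deg C. Viability was read by CellTiter-Fluor fluorescence (Ex 405/Em 525) after 30 min, before the luciferase read.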
p53 reactivator – restores transcriptional activity of mutant p53 | H1299 p53-A138V BP100-luciferase reporter, luminescence, 24 h | Potency, µM (top dose mostly 92.2 µM), for inactives: top-dose activity change, positive = activation, actives largely listed as activators | actives 0.063% (n = 320,000) | AID 504706; also: potency is read from the fitted curve at half-maximal effect; % of control where 0% means no effect; nearly all actives have a fitted effect of over 45% in size
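p53-null H1299 cells stably carrying temperature-sensitive p53-A138V and a BP100-luciferase reporter were pinned with compounds (4-point, 1:5 series) and held 24 hrs at 37 deg C. Luminescence was read 10 min after detection reagent.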
Starred values were filed as active, the others as inactive; ? = inconclusive; . = no result shown. Hits are enriched below; roughly 3.2% of the tested compounds scored in any of these assays. Unless noted, calls follow the shape of the dose curve; as a rule, active = well fitted curve in the direction sought with a large enough effect; inconclusive = small, poorly fitted or top-dose-only effect, or another doubt; inactive = no such curve, though single readings can be large; an effect the other way counts as inactive or inconclusive.

SMILES	Nrf2 activator	IL2 activator	Nrf2 block	BRCA1 expr up	A549 viability	p53 reactivator
Cc1cccc(-n2nc(C)c(C(=O)N3CCN(c4ccccc4)CC3)c2-n2cccc2)c1	-0.4%	.	?	.	-9.7%	.
C/C(=N\OC(=O)NC(C)C)c1sc(-c2ccccc2)nc1C	4.6%	-1.4	-1.4%	5.62µM*	0.6%	10.4%
CCC1(OC(=O)CN)C(=O)OCc2c1cc1n(c2=O)Cc2cc3ccccc3nc2-1 (stereo unspecified)	-0.1%	-5.9	0.581µM*	?	?	12.2%
Cc1cc(/C=C/c2cccc3sc(C)[n+](CCCCI)c23)ccc1N(CCCl)CCCl	.	.	.	-31.4%	.	.
CSc1cccc(CNC(=O)C2CCC(=O)N(Cc3cccc(C(F)(F)F)c3)C2)c1 (stereo unspecified)	0.2%	-0.7	?	?	-0.9%	10.6%
COC(=O)C1=C(c2cccc(OCc3ccccc3)c2)C[C@@H]2CC[C@H]1N2C(=O)NCc1cccc(OC)c1	4.7%	0.0	?	-50.9%	-6.1%	-1.3%
COc1ccc(C/C(=N\OC(C)=O)c2ccc(OC)cc2)cc1	3.6%	-1.3	?	92.5%	3.3%	0.1%
COc1ccc(CCN2CCCC(CN(C)C(=O)c3cc(C)oc3C)C2)cc1 (stereo unspecified)	0.3%	-1.4	?	7.94µM*	-0.7%	35.5µM*
Cc1cc(-c2n[nH]c(=S)n2CC(C)C)cs1	-0.3%	-0.6	?	-16.9%	2.3%	-7.2%
CCc1ccccc1NC(=O)C1CCCN(c2ncnc3onc(C)c23)C1 (stereo unspecified)	0.6%	.	?	.	-12.9%	.
CN(C)c1ccc(/C=C/c2cc[n+](C)c3ccccc23)cc1	-1.2%	-7.5	8.2µM*	-72.5%	16.4µM*	-2.5%
O=[N+]([O-])/C=C/c1c(Cl)cccc1Cl	14.1µM*	-6.5	-25.6%	-85.3%	-6.1%	.
Cc1ccc2c(c1)C1CN(C)CCC1N2C(=O)c1ccccc1NS(=O)(=O)c1cccc(C(F)(F)F)c1 (stereo unspecified)	4.9%	-1.9	?	3.8%	?	0.9%
COC(=O)C1=C(c2ccc(OCc3ccccc3)cc2)C[C@@H]2CC[C@H]1N2C(=O)NCCN1CCOCC1	-0.4%	-2.7	0.7%	-35.2%	1.6%	-4.3%
CCC(=NCc1ccc2c(c1)OCO2)c1c(O)n(C)c(=O)n(C)c1=O	0.1%	-3.8	?	-68.3%	-4.2%	-6.4%
CCC(=NCc1cc(OC)cc(OC)c1)c1c(O)n(C)c(=O)n(C)c1=O	0.4%	0.0	23.1µM*	-78.8%	?	2.7%
O=C(O)/C=C/c1cccc(B(O)O)c1	.	.	?	-5.9%	13.9%	.
COC(=O)C1=C(c2ccc(-c3ccccc3)c(F)c2)C[C@@H]2CC[C@H]1N2C(=O)NCCc1ccccc1	-0.1%	-0.2	?	-28.1%	?	29.3%
CCOc1ccc2nc(N=Nc3c(O)[nH]c(=O)[nH]c3=O)sc2c1	0.3%	1.0	-0.8%	0.7%	?	-1.0%
COC(=O)C1=C(c2ccc(OC(F)(F)F)cc2)C[C@@H]2CC[C@H]1N2C(=O)NCCOc1ccc(OC)cc1	3.4%	-0.3	23.1µM*	-59.4%	-22.0%	-8.4%
COC(=O)C1=C(c2ccc(F)cc2F)C[C@@H]2CC[C@H]1N2C(=O)NC1CCCCC1	-0.7%	0.0	5.6%	-24.2%	-3.8%	-14.7%
CC(=O)OC(C)(C)/C=C/C(=O)C(C)(O)C1C(O)CC2(C)C3CC=C4C(CC(O)C(=O)C4(C)C)C3(C)C(=O)CC12C (stereo unspecified)	-1.3%	-7.3	?	?	2.91µM*	.

Bioassay records: PubChem BioAssay, National Center for Advancing Translational Sciences (NCATS)
